# The campaign covered roughly 310,000 compounds. About 1,000 (0.32%) were called active. A selection follows. Results with a measured potency or affinity are listed apart. Values without a mark were called inactive. How the calls were made is not given here.
# Test: Inhibition of PhoP regulon, Salmonella typhi GFP reporter cells, confirmation, 4 h (AID 1850);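 further: 0% = induced wells with vehicle and 100% = uninduced wells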
# Conditions: Salmonella Typhi PhoP-promoter GFP reporter, fluorescence, at 50 µM, stronger effect = higher value
row,SMILES,inhibition
1,COc1cc(NC(=O)CSc2nnc(-c3ccncc3)n2C2CCCCC2)ccc1NC(=O)c1ccco1,-17.8%
2,Cc1cc(C)c(S(=O)(=O)N2CCC(C(N)=O)CC2)cc1C,16.3%
3,COc1ccc(-c2sc(Nc3ccc(F)c(F)c3F)nc2CCC(=O)NN)cc1,4.23%
4,CS(=O)(=O)N1N=C(c2ccco2)CC1c1ccccc1 (stereo not drawn),-3.63%
5,NC(=O)C1CCN(C(=O)/C=C/c2cc(Br)ccc2F)CC1,-0.48%
6,CCOC(=O)CNC(=S)NN(C)C,10.8%
7,CC(C)(C)OC(=O)N[C@@H](Cc1ccccc1)C(=O)N1CCC(C(=O)N[C@@H](CCC(N)=O)C(=O)O)CC1,-2.12%
8,CCOc1ccc(CCNC(=O)c2cc(=O)[nH]c3ccc(S(=O)(=O)N(CC)CC)cc23)cc1OCC,-9.13%
9,O=C1C=C(O)c2cccc3cccc1c23,-13.1%
10,O=C1C(=O)c2cccc3cccc1c23,-2.11%
11,CCOc1cc(N2CCOCC2)c(OCC)cc1NC(=O)CC12CC3CC(CC(C3)C1)C2,-0.45%
12,COc1ccccc1Nc1nc(Cl)nc(NC(C)(C)C)n1,-9.98%
13,Clc1ccc(-c2nc(Cc3ccccc3)no2)cc1,11.6%
14,OCCNCc1cc(Br)ccc1OCc1ccc(F)cc1,10.4%
15,OCCNCc1cc(Br)ccc1OCc1ccccc1,-2.3%
16,CCSP1(=S)N=C(N2CCOCC2)C(C#N)=C2CCCN21 (stereo not drawn),-5.06%
17,Cc1cccc(NCC(=O)N/N=C\c2cccn2C)c1,-0.18%
18,O=C(NC(=S)NNC(=O)c1cc2ccccc2cc1O)c1ccco1,-70.1%
19,O=C(NNC(=O)c1cccs1)c1ccc(Br)o1,-19.9%
20,O=C(Nc1ccc(NC(=O)c2cccs2)cc1)c1ccc(Br)o1,3.54%
21,O=C(NC(=S)NNC(=O)c1ccccc1O)c1cccs1,7.92%

row,SMILES,inhibition
1,O=C(NNC(=O)c1ccccc1O)c1ccco1,14.9%
2,O=C(NNC(=O)c1cccs1)c1ccco1,0.32%
3,COc1ccc(C(=O)NNC(=S)NC(=O)/C=C/c2cccs2)cc1,12%
4,O=C(NC(=S)Nc1ccc(NC(=O)c2cccs2)cc1)c1ccco1,-1.46%
5,Cc1ccc(-c2nnn(CC(=O)Nc3ccccc3N3CCOCC3)n2)cc1,-3.19%
6,COC(=O)C(O)(c1ccc(N(C)C(=O)OC(C)C)cc1)C(F)(F)F (stereo not drawn),0.83%
7,CCOc1ccc(S(=O)(=O)N(C)c2ccc(OCC(=O)NC3=NCCS3)cc2)cc1,-20.3%
8,O=C(Nc1cccnc1Cl)c1cc(-c2ccc(F)cc2)on1,5.5%
9,CCN(CCn1cccn1)C(=O)c1cc(COc2ccc(F)c(F)c2)on1,6.34%
10,CCOC(=O)c1nc2c(=O)n(C)c(=O)n(C)c2n(C)c1=O,2.99%
11,Cc1cccc(NC(=O)CSc2nnc(NC(=O)C3CC3)s2)c1C,3.53%
12,O=C(Cc1ccccc1)NNC(=O)c1cccs1,6.4%
13,O=C(NC(=S)NNC(=O)c1ccco1)c1ccc(F)cc1,0.37%
14,O=C(NC(=S)NNC(=O)c1ccco1)c1ccccc1,21.3%
15,O=C(Cc1ccc(Cl)cc1)NNC(=S)NC(=O)c1cccs1,11.9%
16,CC(=O)N1CCN(c2ccccc2NC(=O)Cc2ccc(Cl)cc2)CC1,-3.34%
17,COC(=O)C(Cc1ccc(O)cc1)NC(=O)CCNC(=O)c1ccco1 (stereo not drawn),-6.89%
18,CCCc1cc(CN(C)C(=O)CC2C(=O)NCCN2Cc2ccccc2C)[nH]n1 (stereo not drawn),-5.02%
19,CC(NS(=O)(=O)c1ccccc1)C(=O)NCc1ccco1 (stereo not drawn),4.53%
20,CC(=O)Nc1ccc(Nc2cc(C)c3ccccc3n2)cc1,-5.65%
21,Cc1ccc(Nc2cc(C)c3ccc(O)cc3n2)cc1C,9.14%

row,SMILES,inhibition
1,COc1ccc(Nc2cc(C)c3ccccc3n2)cc1,-2.31%
2,COC(=O)c1cc(Nc2cc(C)c3c(O)cccc3n2)cc(C(=O)OC)c1,-3.04%
3,Cc1ccc(-c2cc(C(=O)OCC(=O)Nc3ncc(C(F)(F)F)cc3Cl)c3ccccc3n2)cc1,-6.32%
4,O=C(CN1c2ccccc2S(=O)(=O)c2ccccc21)Nc1ccccc1F,2.92%
5,CC(NC(=O)Cn1ncc(Cl)c(Cl)c1=O)C12CC3CC(CC(C3)C1)C2 (stereo not drawn),-18.9%
6,O=C(O)CN1C2=NCCCN2c2ccccc21,-7.68%
7,O=C(CN1C2=NCCN2c2ccccc21)c1ccc(Br)s1,13.2%
8,O=C(CN1C2=NCCCN2c2ccccc21)c1ccc2c(c1)OCO2,28.1%
9,O=C(CN1C2=NCCCN2c2ccccc21)c1cccs1,9.76%
10,CCOC(=O)Nc1cc(Br)c2c(c1)OCCO2,9.05%
11,CCCC[C@@H]1C[C@H]1[C@@H](NC(=O)c1ccco1)c1ccc(C(=O)OC)cc1,-1.55%
12,COc1ccc(CNC(=O)c2ccc3c(=O)n(-c4ccccc4)c(=O)[nH]c3c2)cc1,9.07%
13,Cc1cccc2cc(CN(CCCO)C(=O)Nc3cccc(Cl)c3)c(=O)[nH]c12,-2.46%
14,C=CCNc1nc(C(=O)OCC(=O)c2ccc(Cl)cc2)cs1,0.24%
15,CS(=O)(=O)Nc1cccc(C2=NN(C(=O)c3ccc(F)cc3)C(c3cccs3)C2)c1 (stereo not drawn),-1.48%
16,O=C1OCCN1/N=C/c1ccc([N+](=O)[O-])o1,-7.99%
17,O=C1C2C(C(=O)N1/N=C/c1ccc([N+](=O)[O-])o1)C1C=CC2C12CC2 (stereo not drawn),-7.07%
18,O=C(c1cc(S(=O)(=O)N2CCOCC2)c(Cl)cc1Cl)N1CCCCC1,-2.41%
19,OC(COc1ccccc1)CN(Cc1ccccc1)CC(O)COc1ccccc1 (stereo not drawn),-0.87%
20,CCOc1ccc(-c2cc(C)[n+](CCN3CCOCC3)c(-c3ccc(OCC)cc3)c2)cc1,8.34%
21,CCOc1ccc(-c2cc(C)[n+](CCO)c(-c3ccc(OCC)cc3)c2)cc1,-1.61%

# — PubChem BioAssay AID1850 (Southern Research Specialized Biocontainment Screening …, 2009)
